# Reference: the antibiotic and cytotoxicity screens of Wong et al. (2023)
# The campaign covered roughly 39,000 compounds. About 3,300 (8.5%) were called active. The list comes from a sample in which actives are over-represented; it also holds similar structures and randomly drawn compounds.
# System: HepG2
# Assay: cytotoxicity call (relative viability < 0.9)
# Details: 10 µM
row,Structure (SMILES),cytotoxicity call
1,CC(C)NC(=O)N(C)C[C@H]1Oc2c(NC(=O)NC3CCCCC3)cccc2C(=O)N([C@H](C)CO)C[C@@H]1C,inactive
2,O=C(NN1CCCCC1)c1nn(-c2ccc(Cl)cc2Cl)c(-c2ccc(C#Cc3ccc(C(F)(F)F)cc3)s2)c1CNS(=O)(=O)N1CCCC1,inactive
3,C[C@H](CO)N1C[C@H](C)[C@@H](CN(C)Cc2ccc(C(F)(F)F)cc2)OCCCC[C@H](C)Oc2ccc(NC(=O)Cc3ccccc3)cc2C1=O,active
4,COc1ccc(C#Cc2ccc3c(c2)[C@H]2[C@H](CCN2C(=O)Nc2ccc(C(F)(F)F)cc2)[C@@H](CO)N3C)cc1,inactive
5,C[C@H]1CCCCO[C@H](CN(C)C(=O)Nc2ccc(C(F)(F)F)cc2)[C@@H](C)CN([C@@H](C)CO)C(=O)c2cc(NC(=O)Nc3ccc(C(F)(F)F)cc3)ccc2O1,active
6,C[C@H](CO)N1C[C@H](C)[C@@H](CN(C)S(=O)(=O)c2cn(C)cn2)Oc2c(NC(=O)c3nc4ccccc4s3)cccc2C1=O,inactive
7,O=C1O[C@H](c2ccccc2)[C@H](c2ccccc2)N2[C@H]1[C@@H](C(=O)Nc1nc3ccccc3s1)[C@]1(C(=O)Nc3ccc(C#CCCO)cc31)[C@H]2c1ccc(OCCO)cc1,inactive
8,CN(CP(=O)(O)CN1CCOCC1)S(C)(=O)=O,inactive
9,C[C@@H]1CCCCO[C@H](CN(C)S(=O)(=O)c2ccccc2)[C@@H](C)CN([C@@H](C)CO)C(=O)c2cc(NC(=O)c3ccccc3)ccc2O1,inactive
10,CCS(=O)(=O)Nc1ccc2c(c1)C(=O)N(C)[C@@H]1CC[C@@H](CC(=O)N[C@@H]3CCN(Cc4ccccc4)C3)O[C@@H]1CO2,inactive
11,O=C(C[C@H]1CC[C@H]2[C@@H](COC[C@@H](O)CN2C(=O)Nc2cccc(Cl)c2)O1)NCc1ccccc1F,inactive
12,Cc1ccc(S(=O)(=O)Nc2cccc3c2O[C@H](CN(C)S(=O)(=O)c2cccs2)[C@H](C)CN([C@H](C)CO)C3=O)cc1,inactive
13,COc1ccc(S(=O)(=O)N(C)C[C@@H]2Oc3cc(-c4ccccc4OC)ccc3S(=O)(=O)N([C@H](C)CO)C[C@H]2C)cc1,inactive
14,Cc1ccc(S(=O)(=O)Nc2ccc3c(c2)C(=O)N([C@H](C)CO)C[C@H](C)[C@H](CN(C)C(=O)Nc2c(C)noc2C)OCCCC[C@@H](C)O3)cc1,inactive
15,C[C@H](CO)N1C[C@H](C)[C@H](CN(C)S(=O)(=O)c2ccc(C#N)cc2)Oc2ncc(C#CC(C)(C)O)cc2C1=O,inactive
16,O=C(Cn1cc([N+](=O)[O-])cn1)n1cccn1,inactive
17,COc1ccc(S(=O)(=O)N(C)C[C@@H]2OCCCC[C@@H](C)Oc3ccc(NC(=O)Nc4ccc(C(F)(F)F)cc4)cc3C(=O)N([C@H](C)CO)C[C@H]2C)cc1,inactive
18,C[C@H]1CN([C@@H](C)CO)C(=O)c2cc(NC(=O)Nc3ccc4c(c3)OCO4)ccc2O[C@H]1CN(C)S(C)(=O)=O,inactive
19,C[C@@H]1CN([C@@H](C)CO)C(=O)c2cc(/C=C/c3ccccc3)cnc2O[C@H]1CN(C)C(=O)c1cnccn1,inactive
20,C[C@H](CO)N1C[C@H](C)[C@H](CN(C)CC2CCCCC2)Oc2c(NC(=O)CCCCCC(=O)Nc3ccccc3N)cccc2C1=O,inactive
21,Cc1noc(C)c1NC(=O)Nc1ccc2c(c1)C(=O)N([C@H](C)CO)C[C@@H](C)[C@H](CN(C)C(=O)C1CCCCC1)OCCCC[C@@H](C)O2,inactive
22,C[C@@H]1CN([C@@H](C)CO)C(=O)c2cc(NC(=O)Nc3cccc4ccccc34)ccc2O[C@@H](C)CCCCO[C@@H]1CN(C)S(=O)(=O)c1cccs1,inactive
23,C=CCOC(=O)[C@@H]1[C@H]2C(=O)O[C@H](c3ccccc3)[C@H](c3ccccc3)N2[C@H](c2ccc(OCCOC(=O)[C@H]3C[C@H]4C(=O)N[C@@H](CCCCNC(C)=O)C(=O)N4[C@H]3c3cccc(OCCO)c3)cc2)[C@@]12C(=O)Nc1ccc(I)cc12,inactive

row,Structure (SMILES),cytotoxicity call
1,C[C@H]1CCCCO[C@@H](CN(C)CC2CCCCC2)[C@@H](C)CN([C@@H](C)CO)C(=O)c2cc(NC(=O)Nc3cccc4ccccc34)ccc2O1,active
2,C[C@@H]1CN([C@H](C)CO)C(=O)c2cc(C#CC3CCCC3)cnc2O[C@H]1CN(C)S(=O)(=O)c1cccc(F)c1,inactive
3,CC(C)c1cccc(C(C)C)c1NC(=O)Cc1cccs1,inactive
4,C[C@H]1CN([C@@H](C)CO)C(=O)c2cccc(NC(=O)Nc3ccc(F)cc3)c2O[C@H]1CN(C)Cc1ccc(C(F)(F)F)cc1,inactive
5,O=C(C[C@H]1CC[C@H]2[C@@H](COC[C@@H](O)CN2C(=O)Nc2ccc(Cl)c(Cl)c2)O1)NCc1ccc(Cl)c(Cl)c1,active
6,Cc1noc(C)c1S(=O)(=O)N(C)C[C@@H]1OCCCC[C@@H](C)Oc2ccc(NC(=O)Nc3ccc(C(F)(F)F)cc3)cc2C(=O)N([C@H](C)CO)C[C@@H]1C,inactive
7,COc1ccccc1CNC(=O)C[C@H]1C[C@H]2c3cc(NC(=O)Nc4ccc(C(F)(F)F)cc4)ccc3O[C@H]2[C@H](CO)O1,inactive
8,Cc1ccc(S(=O)(=O)N(C)C[C@H]2OCCCC[C@H](C)Oc3ccc(NC(=O)Nc4cccc5ccccc45)cc3C(=O)N([C@H](C)CO)C[C@@H]2C)cc1,inactive
9,C[C@@H]1CN([C@@H](C)CO)C(=O)c2cc(NC(=O)Cc3ccccc3)ccc2O[C@@H](C)CCCCO[C@H]1CN(C)Cc1ccc(C(F)(F)F)cc1,inactive
10,C[C@H]1CN([C@@H](C)CO)C(=O)Cc2cc(NC(=O)CCC(F)(F)F)ccc2O[C@H]1CN(C)Cc1ccc(C(F)(F)F)cc1,inactive
11,CCc1cccc(NC(=O)O[C@H]2[C@H](OC(=O)Nc3ccccc3-c3ccccc3)[C@H](OC(=O)Nc3ccccc3-c3ccccc3)[C@@H](OC)O[C@@H]2CO)c1,inactive
12,C[C@@H]1CN([C@@H](C)CO)C(=O)c2cc(NC(=O)Nc3ccc(F)cc3)ccc2O[C@@H]1CN(C)Cc1ccc(Oc2ccccc2)cc1,active
13,C[C@@H]1CN([C@@H](C)CO)S(=O)(=O)c2ccc(C#Cc3ccncc3)cc2O[C@@H]1CN(C)S(=O)(=O)c1ccc(F)cc1,active
14,Cc1noc(C)c1NC(=O)N(C)C[C@@H]1Oc2ccc(NC(=O)c3ccncc3)cc2CC(=O)N([C@@H](C)CO)C[C@H]1C,inactive
15,O=C(C[C@@H]1C[C@@H]2c3cc(NS(=O)(=O)c4ccccc4)ccc3O[C@@H]2[C@@H](CO)O1)NC1CCCCC1,inactive
16,CCC1=NCCO1,inactive
17,C[C@@H]1CN([C@H](C)CO)C(=O)c2cc(NC(=O)Cc3cn(C)c4ccccc34)ccc2O[C@@H]1CN(C)Cc1ccc(-c2ccccc2)cc1,inactive
18,CC(C)NC(=O)N(C)C[C@@H]1Oc2ccc(NC(=O)Cn3cnnn3)cc2C(=O)N([C@@H](C)CO)C[C@@H]1C,inactive
19,CCOC(=O)C1=C(C)N[C@@]2(O)C[C@@H]1[C@H]1CO[C@@H]2O1,inactive
20,C[C@H](CO)N1C[C@H](C)[C@@H](CN(C)Cc2ccc(Cl)c(Cl)c2)Oc2ccc(NS(=O)(=O)c3ccc(Cl)cc3)cc2C1=O,active
21,COc1ccccc1S(=O)(=O)N[C@H]1C=C[C@H](CC(=O)N2CCN(C)CC2)O[C@H]1CO,inactive
22,COc1cc(Nc2ncc(F)c(Nc3ccc4c(n3)N(COP(=O)(O)O)C(=O)C(C)(C)O4)n2)cc(OC)c1OC,active
23,Cc1ccc(S(=O)(=O)Nc2ccc3c(c2)C(=O)N([C@@H](C)CO)C[C@@H](C)[C@@H](CN(C)Cc2ccc(C(F)(F)F)cc2)O3)cc1,inactive

row,Structure (SMILES),cytotoxicity call
1,C[C@H]1CN([C@@H](C)CO)C(=O)Cc2cc(NC(=O)Cc3cn(C)c4ccccc34)ccc2O[C@@H]1CN(C)Cc1ccc(Oc2ccccc2)cc1,inactive
2,Cc1noc(C)c1NC(=O)Nc1ccc2c(c1)C(=O)N([C@@H](C)CO)C[C@@H](C)[C@@H](CN(C)C(=O)Nc1ccc(C(F)(F)F)cc1)OCCCC[C@@H](C)O2,inactive
3,C[C@H]1CCCCO[C@H](CN(C)C(=O)NC2CCCCC2)[C@@H](C)CN([C@@H](C)CO)C(=O)c2cc(NS(=O)(=O)c3ccccc3)ccc2O1,inactive
4,Cc1noc(C)c1NC(=O)Nc1ccc2c(c1)C(=O)N([C@H](C)CO)C[C@H](C)[C@H](CN(C)CC1CCCCC1)OCCCC[C@@H](C)O2,inactive
5,O=C(C=Cc1ccccc1)c1ccc(O)cc1,active
6,C[C@@H]1CN([C@@H](C)CO)C(=O)c2cc(NC(=O)Cn3cnnn3)ccc2O[C@@H]1CN(C)C(=O)Nc1ccccc1,inactive
7,COc1ccc(-c2coc3cc(OC)ccc3c2=O)c(O)c1,inactive
8,COc1ccc(S(=O)(=O)N(C)C[C@@H]2Oc3c(NC(=O)C4CC4)cccc3C(=O)N([C@H](C)CO)C[C@H]2C)cc1,inactive
9,C[C@@H]1CCCCO[C@H](CN(C)Cc2ccncc2)[C@H](C)CN([C@@H](C)CO)C(=O)c2cc(NC(=O)NC3CCCCC3)ccc2O1,active
10,C[C@@H]1CN([C@H](C)CO)C(=O)Cc2cc(NC(=O)Cc3ccccc3)ccc2O[C@@H]1CN(C)S(=O)(=O)c1ccccc1,inactive
11,COc1ccc(C#Cc2ccc3c(c2)O[C@@H](CN(C)C(=O)c2ccccn2)[C@H](C)CN([C@H](C)CO)S3(=O)=O)cc1,inactive
12,NC(=O)N1C(=O)[C@H]2[C@H](C1=O)[C@H]1C=C(c3ccc(CO)cc3)[C@@H]2[C@@H](C2CC2)N1Cc1cc2c(cc1Br)OCO2,inactive
13,COCC(=O)N(C)C[C@H]1Oc2cc(C#C[C@@H](C)O)ccc2S(=O)(=O)N([C@@H](C)CO)C[C@H]1C,inactive
14,Cc1noc(C)c1S(=O)(=O)N(C)C[C@H]1OCCCC[C@H](C)Oc2ccc(NC(=O)Nc3cccc4ccccc34)cc2C(=O)N([C@H](C)CO)C[C@H]1C,inactive
15,Cc1ccc(S(=O)(=O)Nc2ccc3c(c2)C(=O)N([C@H](C)CO)C[C@@H](C)[C@@H](CN(C)S(=O)(=O)c2ccc(C)cc2)OCCCC[C@@H](C)O3)cc1,inactive
16,C[C@@H]1CCCCO[C@H](CN(C)Cc2ccc(C(F)(F)F)cc2)[C@H](C)CN([C@@H](C)CO)C(=O)c2cc(NC(=O)Nc3ccc4c(c3)OCO4)ccc2O1,active
17,C[C@H](CO)N1C[C@H](C)[C@H](CN(C)S(C)(=O)=O)Oc2ccc(NS(=O)(=O)c3cccs3)cc2CC1=O,inactive
18,O=C(C[C@H]1C[C@H]2c3cc(NS(=O)(=O)c4ccc(F)cc4)ccc3O[C@H]2[C@H](CO)O1)NC1CCCCC1,inactive
19,Cc1cccc(S(=O)(=O)N2C[C@@H](O)COC[C@@H]3O[C@H](CC(=O)N4CCN(C)CC4)CC[C@H]32)c1,inactive
20,C[C@H]1CN([C@@H](C)CO)C(=O)Cc2cc(NS(=O)(=O)c3ccc(F)cc3)ccc2O[C@H]1CN(C)Cc1ccc(Cl)c(Cl)c1,active
21,O=C1C(NS(=O)(=O)c2ccc(Br)cc2)=C(c2ccc(OC(F)(F)F)cc2)C(=O)c2ccccc21,inactive
